Only some compounds are listed: those with a hit (about 1.5% of all), similar ones and a draw of the others.
NTR1 agonist: agonists of human NTR1, primary screen, imaging, U2OS cells, beta-arrestin-GFP, high content. Neurotensin receptor type 1 (Homo sapiens), P30989. NTR1-U2OS beta-arrestin-GFP spot imaging, agonist mode. activation, % at 20 µM. actives 0.17% (n = 330,000). AID 493036, 2011;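 active = activation at or above 40% of the spot to cytoplasm intensity ratio, with at least 20 cells analyzed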;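 also: 0% = DMSO without peptide and 100% = 100 nM NTR1 peptide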
Beta2AR agonist: beta2AR agonists driving receptor internalization, primary screen, cell-based, FAP fluorogen, flow cytometry; AID 504454, 2011; response, % (no concentration beside the values); Beta-2 adrenergic receptor (Homo sapiens), P07550; Am2.2-beta2AR cells; actives 0.43% (n = 340,000);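 active = response above a set limit, near 3 SD of response in nonfluorescent compounds, cut at about 42% in these data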
NOD2 RIPK2 PPI: NOD2-RIPK2 binding disruptors in cells, primary screen, fluorescence, CHO cells, BLA complementation; Receptor-interacting serine/threonine-protein kinase 2 (Homo sapiens), O43353; CCF4 ratio; inhibition, % at 4.98 µM; actives 0.38% (n = 360,000); in the data active = inhibition above about 21%;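 also: 0% = vehicle only and 100% = reference blocker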
ABHD5 PLIN5 PPI: ABHD5-PLIN5 interaction inhibitors, primary screen, cell lysate, split luciferase complementation, luminescence; inhibition, % at 4 µM; Perilipin-5 (Homo sapiens) + 1-acylglycerol-3-phosphate O-acyltransferase ABHD5 (Homo …; actives 0.78% (n = 360,000); Split G. princeps luciferase complementation, 4 h;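 active = inhibition above the mean inhibition across every tested compound plus 3 SD, cut at about 22% in these data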;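 also: 0% = DMSO only wells and the 100% control is not disclosed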
Target sequence (Q00G26 whole entry, looked up): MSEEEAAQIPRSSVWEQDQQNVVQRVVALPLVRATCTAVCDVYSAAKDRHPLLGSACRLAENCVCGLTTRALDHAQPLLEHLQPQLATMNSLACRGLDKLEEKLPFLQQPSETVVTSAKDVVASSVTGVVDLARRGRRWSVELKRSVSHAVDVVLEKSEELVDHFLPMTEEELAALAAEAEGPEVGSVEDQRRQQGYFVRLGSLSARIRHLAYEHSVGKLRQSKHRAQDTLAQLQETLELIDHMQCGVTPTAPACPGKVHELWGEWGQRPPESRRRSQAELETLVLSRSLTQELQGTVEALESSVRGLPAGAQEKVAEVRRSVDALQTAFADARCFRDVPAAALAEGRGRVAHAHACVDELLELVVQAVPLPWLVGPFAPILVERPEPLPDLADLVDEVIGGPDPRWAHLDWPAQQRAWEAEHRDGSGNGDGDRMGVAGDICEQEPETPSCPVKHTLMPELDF
Target sequence (Q8WTS1 whole entry, looked up): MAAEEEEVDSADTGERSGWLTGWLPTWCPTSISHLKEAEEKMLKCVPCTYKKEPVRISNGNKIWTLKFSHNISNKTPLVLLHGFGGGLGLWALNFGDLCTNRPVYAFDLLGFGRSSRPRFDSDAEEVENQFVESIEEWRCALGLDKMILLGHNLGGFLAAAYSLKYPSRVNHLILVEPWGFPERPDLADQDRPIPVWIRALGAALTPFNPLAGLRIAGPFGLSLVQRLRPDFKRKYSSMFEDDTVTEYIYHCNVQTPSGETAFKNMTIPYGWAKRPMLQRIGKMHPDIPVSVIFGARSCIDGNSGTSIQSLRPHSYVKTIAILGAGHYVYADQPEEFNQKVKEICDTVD
TLR4-MyD88 BLA: inhibitors of TLR4-MyD88 association in cells, primary screen, cell-based, HeLa CL3-4, BLA complementation, FRET ratio; actives 0.18% (n = 200,000); inhibition, % at 8.4 µM; HeLa CL3-4 TLR4/MyD88 BLA complementation; AID 861, 2007; Toll-like receptor 4 (Homo sapiens) + Myeloid differentiation primary response protein …; in the data active = inhibition above about 25%;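 also: 0% = vehicle and 100% = reference inhibitor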
TLR9-MyD88 inh: inhibitors of TLR9-MyD88 association in cells, primary screen, cell-based, CHO, BLA complementation, fluorescence; actives 0.21% (n = 340,000); Toll-like receptor 9 (Homo sapiens) + Myeloid differentiation primary response protein …; AID 504734, 2011; inhibition, % at 4.98 µM; CCF4 FRET ratio;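 active = inhibition above the mean over all tested compounds plus 3 SD, cut at about 21% in these data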;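 also: 0% = DMSO only wells and 100% = clavulanate BLA inhibitor control wells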
NOD2-RIPK2 conf: NOD2-RIPK2 binding disruptors, retest, confirmation, fluorescence, CHO cells, BLA complementation, triplicate. AID 624370, 2012. actives 70% (n = 1,200). CCF4 FRET. inhibition, % at 4.98 µM. shares compounds with NOD2 RIPK2 PPI;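 active = mean inhibition across replicates above a set limit taken from the earlier primary screen, cut at about 21% in these data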;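 also: 0% = DMSO-only wells and the high end = clavulanate BLA-blocked wells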
BLA counter: NOD2-RIPK2 counterscreen BLA reporter activity | shares compounds with NOD2 RIPK2 PPI | CHO BLA reporter, CCF4 FRET ratio | inhibition, % at 4.98 µM | actives 57% (n = 1,200);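 active = mean inhibition above the low-control mean inhibition plus three low-control SD, cut at about 11% in these data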;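 also: 0% = DMSO only wells and 100% = clavulanate high control wells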
An asterisk follows results filed as active; . = no result shown.

SMILES	NTR1 agonist	Beta2AR agonist	NOD2 RIPK2 PPI	ABHD5 PLIN5 PPI	TLR4-MyD88 BLA	TLR9-MyD88 inh	NOD2-RIPK2 conf	BLA counter
Nc1ccccc1C#Cc1ccc([N+](=O)[O-])cc1	1.7	10.0	26.0*	7.2	.	18.2	3.9	19.0*
N#CC(=C1C=C(Br)C(=NO)C=C1Cl)c1cccc2ccccc12	.	.	41.4*	-30.6	.	-1.0	58.2*	29.8*
Fc1ccc(C2=CC(c3ccco3)n3ncnc3N2)cc1 (centres undefined)	0.3	-0.8	35.6*	-11.7	-6.2	35.3*	2.9	12.5*
CCOC(=O)C1=C(C)N(c2ccc(C)cc2)C(=O)/C1=C\c1cccs1	3.0	0.4	-11.6	1.0	-9.9	2.8	.	.
COc1ccc(C)c2sc(N(CCCN(C)C)C(=O)c3ccc(S(=O)(=O)N4CCc5ccccc5C4)cc3)nc12	.	51.5*	24.3*	16.6	.	10.9	44.3*	15.6*
COc1ccc(N=C2S/C(=C\c3ccc(Cl)c([N+](=O)[O-])c3)C(=O)N2CCN(C)C)cc1	12.1	33.7	43.9*	4.4	.	10.6	87.7*	-4.4
S=c1nc2ccccc2c2nc(-c3ccccc3Cl)[nH]n12	2.0	0.7	-8.6	-3.4	.	-5.5	.	.
CN(C)c1ccc(C=Cc2ccnc3ccccc23)cc1N	.	.	32.6*	13.3	.	.	32.4*	32.5*
COc1ccc(-c2nn(-c3ccccc3)cc2/C=C/C(=O)OCC(=O)Nc2cccc(C#N)c2)cc1	1.2	17.7	35.7*	-4.7	-2.0	-5.6	-2.0	-9.6
COC(=O)c1nc(-c2ccc(C)cc2)[nH]c1C(C)(C)C	.	.	-12.5	4.2	.	.	.	.
O=C(NCc1cccnc1)c1cc(C2CCCN(S(=O)(=O)c3cccc4cccnc34)C2)on1 (centres undefined)	.	.	4.6	5.4	.	.	.	.
O=C(Nc1cccc([N+](=O)[O-])c1)Nc1cccc([N+](=O)[O-])c1	4.1	-6.3	-10.8	2.6	-12.5	-3.7	.	.
CC(C)(C)NC(=O)C(c1cc2ccccc2o1)n1c(=O)c(-c2cc3ccccc3[nH]2)nc2ccccc21 (centres undefined)	.	.	49.8*	-3.0	.	.	46.4*	69.8*
NC(=O)c1ccc2c(=O)c(O)c(-c3cc(Cl)c(N)c(Cl)c3)[nH]c2c1	2.9	-5.8	38.2*	-4.6	.	13.8	29.6*	28.9*
Cc1ccc(-c2noc(N=O)c2NO)cc1	0.0	14.0	22.1*	6.8	.	.	24.4*	20.9*
COc1ccc(C(C(=O)NC(C)(C)C)n2c(=O)c(-c3cc4ccccc4[nH]3)nc3ccccc32)cc1 (centres undefined)	.	.	41.0*	-2.4	.	.	40.5*	64.4*
Cc1c2cnn(CC(=O)Nc3c(F)c(F)cc(F)c3F)c(=O)c2c(C)n1Cc1ccccc1F	-0.1	4.9	23.7*	0.6	17.5	-4.2	9.6	-1.0
CCc1ccc2c(c1)C1(NN=C(c3ccc(C)cc3)S1)C(=O)N2 (centres undefined)	0.9	-5.7	24.6*	-39.4	11.6	18.9	4.9	7.0
COc1ccc(/C=C2/Sc3ccc(C(=O)NCCN4CCCCCC4)cc3NC2=O)cc1	23.9	20.1	23.6*	13.4	.	2.2	16.9	9.6
CS(=O)(=O)c1ccc(S(=O)CC(=O)OCc2ccccc2)c([N+](=O)[O-])c1 (centres undefined)	.	43.7*	25.2*	40.3*	16.5	12.4	56.4*	25.4*
OCCc1ccc(NCCc2cccs2)cc1	.	.	-9.4	0.3	.	.	.	.
O=C(N/N=C/c1coc2ccccc2c1=O)c1ccccc1	-0.7	15.2	-2.6	2.8	-15.8	-5.9	.	.
CN(C)CCN(C(=O)c1ccc(S(=O)(=O)N2CCCC2)cc1)c1nc2ccc(Br)cc2s1	-1.4	16.1	-0.3	0.4	.	-8.0	.	.
CC1(C(=O)NCC2CC2)Cc2c(-c3ccc4c(c3)OCO4)ccnc2O1 (centres undefined)	.	.	-40.4	7.0	.	.	.	.
O=C(Nc1cc(Br)ccc1O)C1CC(c2c(F)cccc2Cl)=NO1 (centres undefined)	0.6	6.2	21.7*	-1.8	.	1.9	0.1	-3.1
SMILES	NTR1 agonist	Beta2AR agonist	NOD2 RIPK2 PPI	ABHD5 PLIN5 PPI	TLR4-MyD88 BLA	TLR9-MyD88 inh	NOD2-RIPK2 conf	BLA counter
Cc1ccc(/C=N/Nc2ccnc3cc(Cl)ccc23)c(C)c1	7.2	18.9	21.2*	-9.2	-11.2	18.7	30.5*	41.8*
CCOc1cc(/C=N/N=C/c2ccc(O)c(OCC)c2)ccc1O	-0.5	-2.5	4.7	-9.7	.	1.0	.	.
O=C(c1ccccc1)c1ccc(O)c(O)c1O	.	3.5	-11.5	-4.0	.	-10.2	.	.
Cc1nc(C(F)(F)F)ccc1C(=O)N1CCCC(C(=O)O)CC1 (centres undefined)	.	.	1.4	-7.9	.	.	.	.
O=C(NCC[C@@H]1CC[C@@H](NC(=O)c2cnccn2)[C@@H](CO)O1)c1ccc2c(c1)OCO2	.	.	-0.2	-5.2	.	.	.	.
CN(C)CCN(C)C1CN(Cc2ccc(F)cc2)S(=O)(=O)C1 (centres undefined)	.	.	3.4	-3.7	.	.	.	.
CCOC(=O)C1(CCCc2ccccc2)CCN(C(=O)c2ccoc2)CC1	2.6	6.0	44.6*	-0.1	-2.6	-7.2	-0.8	-3.8
CC(=O)Nc1cccc(-c2ccnc3c2CC(C)(C(=O)NCc2ccncc2)O3)c1 (centres undefined)	.	.	21.3*	-5.8	.	.	3.8	-0.8
CC(NC(=O)CN(c1cccc(C(F)(F)F)c1)S(=O)(=O)c1ccc(Cl)c([N+](=O)[O-])c1)c1ccccc1 (centres undefined)	14.1	18.8	39.4*	8.6	-4.0	7.9	34.7*	-1.1
Cc1nn(C)c(Cl)c1CN1CCC(CO)(CCOc2ccccc2)CC1	0.7	0.6	2.7	6.8	13.5	-12.8	.	.
Cc1ccc(NC(=O)CN(C)C(=O)CSc2nc3ccccc3c(=O)n2Cc2ccco2)cc1	4.3	-8.1	21.1*	20.4	11.5	10.7	17.0	16.1*
CCN1CCN(C(=O)/C=C/c2ccc(C)o2)CC1	1.6	1.6	6.1	-0.9	2.2	-2.4	.	.
NC(c1csc(Nc2ccccn2)n1)C1CCCCC1 (centres undefined)	.	.	0.7	5.0	.	.	.	.
O=C(NC1CCCCC1)C(c1cccc2ccccc12)n1c(=O)c(-c2cc3ccccc3[nH]2)nc2ccccc21 (centres undefined)	.	.	38.5*	-1.5	.	.	34.2*	62.3*

Screening data from PubChem.
